54 molecules from PubChem BioAssay AID590 (National Center for Advancing Translational Sciences (NCATS), 2007) can be followed below.

About 6,500 (11%) of roughly 59,000 compounds were called active. Inconclusive results (about 15%) are left out. Cut-off read from the data, not from the text of the source: active = max dye-equivalent concentration above about 10 nM; inconclusive = mostly about 1.1 nM to 9.6 nM; inactive = weaker than that. The entries come from a sample that favours actives as a whole. Some structures have more than one record in an assay (separate samples or runs), and their calls can disagree.

A short description of this test: qHTS Assay for Spectroscopic Profiling in A350 Spectral Region. The settings on record: Compound autofluorescence, 340/450 nm, Alexa 350 dye-equivalents; hits give high values. Background: In qHTS, concentration-response curves come from the screen itself.
In the case of `NCCNCC1CCNCC1`, the max dye-equivalent concentration result is “inactive”. `CC1Cc2ccccc2N1C(=O)Cn1cnc2ccccc2c1=O` (stereo not given): the max dye-equivalent concentration entry is “inactive”. Turning to `CC(=O)c1nc(N2C(=O)C3CC=C(C)CC3C2=O)sc1C` (stereo not given), the max dye-equivalent concentration entry was “inactive”.

Take `O=C1CC(c2ccccc2)C(=O)N1c1cccc(O)c1` (stereo not given): the max dye-equivalent concentration entry is “inactive”. The same measure, in the same setting: then `C/C(Cl)=C\Cn1c(Nc2cccc(C)c2)nc2c1c(=O)n(C)c(=O)n2C`, with “inactive”. Take `COc1ccccc1Cn1c(=S)[nH]c2cc(C(=O)N3CCN(C)CC3)ccc2c1=O`: the max dye-equivalent concentration entry is “inactive”. As to `CC(=O)Nc1cccc(-c2cnc3ccccc3n2)c1`, the max dye-equivalent concentration entry is “inactive”. In the case of `CC1(C)CC(=O)c2cc(OCC(=O)NCC3CCCO3)ccc2O1` (stereo not given), the max dye-equivalent concentration was 1600 nM (active). For the molecule `CCOC(=O)N1CCN(C(=O)CNC(=O)Cc2ccc(Cl)cc2)CC1`, the max dye-equivalent concentration result is “inactive”. With `Cc1ccc(O)c(NC(=O)COc2cc(C)ccc2C)c1`, the max dye-equivalent concentration entry was “inactive”.

Turning to `O=C1CC(c2cccc(F)c2)C2=C(CCCC2=O)N1` (stereo not given), the max dye-equivalent concentration entry was “inactive”. Same read-out and setting: for `Cc1ccc2nc(-c3ccc(SCC(=O)Nc4cc(C)on4)nc3)[nH]c2c1` the value was 30 nM (active); for `C[N+]1(CCN=C=NC2CCCCC2)CCOCC1`, “inactive”; for `Cc1cc2c(cc1C)NC1=C(N2)O[C@H](c2c[nH]c3ccc(COc4ccccc4)cc23)C1=O`, “inactive”. `COc1ccc(C(=O)Nc2ccc(S(=O)(=O)Nc3onc(C)c3C)cc2)cc1OC`: the max dye-equivalent concentration entry was “inactive”. On the same count and under the same terms, for `COCCCn1c(CCC(=O)O)ccc1-c1ccc(F)cc1` the value was 1500 nM (active). Turning to `O=c1c(-c2ccc(F)cc2)nc2cnc(N3CCOCC3)nc2n1-c1ccccc1`, the max dye-equivalent concentration is 29 nM (active). In the case of `CCC(C(=O)NC1CCCC1)N(C(=O)c1snc(C(N)=O)c1N)c1ccc2c(c1)OCCO2` (stereo not given), the max dye-equivalent concentration result is “inactive”. With `CCOC(=O)CSc1nnc(CNC(=O)c2ccco2)n1-c1ccc(F)cc1`, the max dye-equivalent concentration entry was “inactive”. For the molecule `COc1cc(C2C(C(=O)c3sc(C)nc3C)=C(O)C(=O)N2CCN(C)C)cc(OC)c1OC` (stereo not given), the max dye-equivalent concentration entry was “inactive”. As to `N#Cc1cccc(NC(=O)CCC2CCCC2)c1`, the max dye-equivalent concentration entry is “inactive”. Take `Cc1nn(Cc2ccccc2)c(Cl)c1C(=O)OC1CCOC1=O` (stereo not given): the max dye-equivalent concentration entry is “inactive”. Regarding `Cc1cc(NC(=O)COn2nnc3ccccc32)no1`, the max dye-equivalent concentration entry was “inactive”. For `CCOCCCNC(=O)c1c[nH]c2cc(C)ccc2c1=O`, the max dye-equivalent concentration result is “inactive”.

Take `N#Cc1ccc(CN2CCCC3(CCN(C(=O)c4ccco4)CC3)C2)cc1`: the max dye-equivalent concentration entry is “inactive”. With `CCOc1ccccc1NC(=O)CCc1ccc(C)o1`, the max dye-equivalent concentration entry is “inactive”. Consider `CCCn1c(SCC(=O)c2ccc3c(c2)OCCO3)nnc1C(C)C`, for which the max dye-equivalent concentration entry was “inactive”.

Take `O=C(O)Cc1ccc(-c2ccccc2)cc1`: the max dye-equivalent concentration was 47 nM (active) and the result was inactive. For `C=CCn1c(=O)c2ccccc2n2c(SCC(=O)N3CCCc4ccccc43)nnc12`, the max dye-equivalent concentration result was “inactive”.

As for `COc1cccc(CN2C(=O)CCC2(C)C(=O)NC2CCCCCC2)c1` (stereo not given), the max dye-equivalent concentration result was “inactive”. Same read-out and setting: then `Cc1ccc2c(C(=O)CN3CCCC3)c(C)[nH]c2c1`, with “inactive”. For the molecule `CC(=O)O[C@]1(C(C)=O)CC[C@@H]2[C@@H]3C=C(C)C4=CC(=O)CC[C@@]4(C)[C@H]3CC[C@]21C`, the max dye-equivalent concentration result is “inactive”. As to `C=C(Br)CN1CCN(CC(=C)Br)CC1`, the max dye-equivalent concentration result is “inactive”. As for `O=C(CSc1nnc(-c2cccs2)n1Cc1ccco1)c1ccc2c(c1)OCO2`, the max dye-equivalent concentration result was “inactive”. Consider `O=C(c1csnn1)N1CCC[C@@]2(CCN(Cc3nccs3)C2)C1`, for which the max dye-equivalent concentration entry was “inactive”. Same read-out and setting: then `CCC(c1nnnn1Cc1ccco1)N(Cc1cc2cc(OC)ccc2[nH]c1=O)C1CCCCC1` (stereo not given), with 21 nM (active). `O=C1CC(c2cccc(Br)c2)C2=C(CCCC2=O)N1` (stereo not given): the max dye-equivalent concentration is 44 nM (active). `CC(C)Oc1ccc(C2NC(=O)NC2=O)cc1` (stereo not given): the max dye-equivalent concentration entry was “inactive”. Turning to `Cn1c(=O)c2c(nc(N3CCCCCC3)n2CC(=O)c2ccc(Br)cc2)n(C)c1=O`, the max dye-equivalent concentration result was “inactive”. Same read-out and setting: then `O=C(NCc1cccs1)C1CCN(S(=O)(=O)c2ccc3c(c2)OCCO3)CC1`, with “inactive”. As to `COCC(=O)N1CCC2(CCCN(c3ccccc3)C2)CC1`, the max dye-equivalent concentration result is “inactive”. For the molecule `C[C@H](CCC(=O)NCC(=O)O)[C@H]1CC[C@H]2[C@H]3[C@@H](C[C@@H](O)[C@]12C)[C@]1(C)CC[C@H](O)C[C@@H]1C[C@@H]3O`, the max dye-equivalent concentration result is “inactive”. On the same count and under the same terms, for `CCCOC(=O)Cc1c(O)c2ccccc2[nH]c1=O` the value was “inactive”; for `O=c1[nH]c(=O)c2nc3ccccc3nc2[nH]1`, 200 nM (active); for `CCOC(=O)c1c(C(C#N)C#N)cc(C)nc1C`, “inactive”. On the same count and under the same terms, for `Cc1noc(C)c1CSc1nc2cc(S(=O)(=O)N3CCOCC3)ccc2o1` the value was “inactive”.

Turning to `O=C(CSc1nnc(-c2ccccn2)n1-c1ccccc1)Nc1ccc2c(c1)OCO2`, the max dye-equivalent concentration entry was “inactive”. On the same count and under the same terms, for `O=C(CSc1nnc(-c2ccccc2)o1)N1CCOCC1` the value was “inactive”; for `OC(COc1cccc2ccccc12)CN1CCN(c2ccccn2)CC1` (stereo not given), “inactive”; for `Cc1ccc(S(=O)(=O)N2CCCC2CO)cc1` (stereo not given), “inactive”. On the same count and under the same terms, for `CCCCOc1ccc(C(C)(O)CCN2CCOCC2)cc1` (stereo not given) the value was “inactive”; for `Cc1nnc(C)n1/N=C/c1ccc(C(C)C)cc1`, “inactive”.

On to `CCOC(=O)c1sc(/N=C/Nc2nc(C)c(C(=O)OCC)s2)nc1C`, for which the max dye-equivalent concentration was 10 nM (active). Take `CCn1c(Cc2ccccc2)nnc1SCc1nc2ccccc2c(=O)[nH]1`: the max dye-equivalent concentration entry is “inactive”.
